From paper PMC7862700, “An all-to-all approach to the identification of sequence-specific readers for epigenetic DNA modifications on cytosine” come the findings set out here.

Common to all, as to test: DAPPL (digital affinity profiling via proximity ligation, sequencing); 10 mM Tris-HCl pH 7.5, 50 mM NaCl, 1 mM DTT, 4% glycerol, room temperature, 30 min; GST-TFs on glutathione beads, 16-mer random dsDNA library, 0.1% formaldehyde crosslink after washing; high values mean tight binding
Settings in all cases: protein: recombinant; tags: N-terminal GST; dsDNA, one strand shown

Assay [1] has as its target T1, ELK1 (Homo sapiens, UniProt P19419 1-428).
T1 sequence: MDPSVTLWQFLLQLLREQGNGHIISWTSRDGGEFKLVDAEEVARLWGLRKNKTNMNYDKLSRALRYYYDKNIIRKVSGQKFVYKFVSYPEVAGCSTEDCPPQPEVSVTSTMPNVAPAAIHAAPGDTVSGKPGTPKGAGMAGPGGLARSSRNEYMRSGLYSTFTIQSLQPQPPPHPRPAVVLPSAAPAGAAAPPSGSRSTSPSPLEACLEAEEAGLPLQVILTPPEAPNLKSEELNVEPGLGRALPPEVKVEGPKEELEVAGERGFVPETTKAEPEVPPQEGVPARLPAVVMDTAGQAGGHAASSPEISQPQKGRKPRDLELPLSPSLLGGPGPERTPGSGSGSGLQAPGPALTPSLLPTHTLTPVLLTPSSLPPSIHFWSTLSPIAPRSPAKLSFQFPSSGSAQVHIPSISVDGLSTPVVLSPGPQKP
Summed up: (§1)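 Binding signal is each hexamer's read frequency for a factor divided by its frequency in the tag-only sample. The factors were GST-fused human transcription factors from yeast, captured on glutathione beads, DNA-barcoded and pooled with that sample. Pools were incubated with 200 nmole of a random double-stranded 16-mer DNA library in Tris/NaCl/DTT/glycerol buffer at room temperature for 30 min, then washed, crosslinked with 0.1% formaldehyde, proximity-ligated with BsaI/T4 ligase (1 h, 37 °C), PCR-amplified and sequenced on an Illumina NextSeq500.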

The target of assay [2] is T2, GABPA (Homo sapiens, UniProt Q06546 1-454).
T2 sequence: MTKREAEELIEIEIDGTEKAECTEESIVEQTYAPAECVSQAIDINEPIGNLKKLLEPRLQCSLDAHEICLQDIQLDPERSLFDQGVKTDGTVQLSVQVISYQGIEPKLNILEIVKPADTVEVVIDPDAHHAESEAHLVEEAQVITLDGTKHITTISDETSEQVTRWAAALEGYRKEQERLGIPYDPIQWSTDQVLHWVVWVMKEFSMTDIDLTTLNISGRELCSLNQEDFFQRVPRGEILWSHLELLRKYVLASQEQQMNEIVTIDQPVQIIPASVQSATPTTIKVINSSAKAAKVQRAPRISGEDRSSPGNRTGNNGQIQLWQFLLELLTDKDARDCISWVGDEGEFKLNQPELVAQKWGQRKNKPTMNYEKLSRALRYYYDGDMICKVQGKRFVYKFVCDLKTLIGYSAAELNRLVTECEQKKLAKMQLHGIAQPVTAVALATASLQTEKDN
Summed up: as §1

In assay [3] the target is T3, ERG (Homo sapiens, UniProt P11308 1-479).
T3 sequence: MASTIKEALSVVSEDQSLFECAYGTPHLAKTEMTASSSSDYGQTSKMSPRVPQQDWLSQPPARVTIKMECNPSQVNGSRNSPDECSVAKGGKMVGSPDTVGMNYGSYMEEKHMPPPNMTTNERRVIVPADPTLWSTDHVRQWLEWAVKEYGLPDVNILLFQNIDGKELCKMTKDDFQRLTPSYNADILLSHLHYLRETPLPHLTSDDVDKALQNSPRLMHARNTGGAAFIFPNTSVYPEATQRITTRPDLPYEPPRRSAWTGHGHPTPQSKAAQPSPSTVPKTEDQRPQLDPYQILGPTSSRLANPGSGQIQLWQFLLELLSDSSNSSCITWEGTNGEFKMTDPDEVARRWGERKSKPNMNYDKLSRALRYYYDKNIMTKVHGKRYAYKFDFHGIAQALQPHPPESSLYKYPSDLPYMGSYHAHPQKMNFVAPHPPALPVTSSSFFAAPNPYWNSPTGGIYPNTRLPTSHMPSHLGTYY
A digest of the protocol: as §1

The target of assay [4] is ELF1 (Homo sapiens, UniProt P32519 1-619). A digest of the protocol:
as §1

In assay [5] the target is SPI1 (Homo sapiens, UniProt P17947 1-270). A digest of the protocol: as §1
Assay [6] has as its target SPIB (Homo sapiens, UniProt Q01892 1-262). Summed up: as §1
Assay [7] concerns the target ETV5 (Homo sapiens, UniProt P41161 1-510). A digest of the protocol: as §1
Assay [8] deals with ELF4 (Homo sapiens, UniProt Q99607 1-663). Summed up:
as §1

In assay [9] the target is T4, ELK4 (Homo sapiens, UniProt P28324-2 1-405).
T4 sequence: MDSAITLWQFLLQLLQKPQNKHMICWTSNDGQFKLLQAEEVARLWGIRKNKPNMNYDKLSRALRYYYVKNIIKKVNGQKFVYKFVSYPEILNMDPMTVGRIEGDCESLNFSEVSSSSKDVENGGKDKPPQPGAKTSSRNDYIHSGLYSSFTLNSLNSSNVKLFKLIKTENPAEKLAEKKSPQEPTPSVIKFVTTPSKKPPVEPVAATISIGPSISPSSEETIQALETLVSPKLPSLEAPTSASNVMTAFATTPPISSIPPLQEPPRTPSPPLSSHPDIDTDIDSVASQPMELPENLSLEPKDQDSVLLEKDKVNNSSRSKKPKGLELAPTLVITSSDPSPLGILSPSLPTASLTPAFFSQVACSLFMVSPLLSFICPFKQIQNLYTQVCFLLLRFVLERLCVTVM
Summed up:
as §1

The target in assay [10] is T5, ETV2 (Homo sapiens, UniProt O00321 1-342).
T5 sequence: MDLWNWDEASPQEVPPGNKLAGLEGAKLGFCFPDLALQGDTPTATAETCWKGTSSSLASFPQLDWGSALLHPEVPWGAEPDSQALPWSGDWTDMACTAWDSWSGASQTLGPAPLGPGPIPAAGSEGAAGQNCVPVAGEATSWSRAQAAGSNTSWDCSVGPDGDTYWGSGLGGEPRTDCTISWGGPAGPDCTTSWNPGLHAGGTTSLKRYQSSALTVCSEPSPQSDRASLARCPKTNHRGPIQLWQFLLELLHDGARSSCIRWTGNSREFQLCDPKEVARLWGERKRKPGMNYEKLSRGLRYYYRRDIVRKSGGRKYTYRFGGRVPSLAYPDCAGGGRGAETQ
A digest of the protocol: as §1

Assay [11] addresses T6, ELF3 (Homo sapiens, UniProt P78545 1-371).
T6 sequence: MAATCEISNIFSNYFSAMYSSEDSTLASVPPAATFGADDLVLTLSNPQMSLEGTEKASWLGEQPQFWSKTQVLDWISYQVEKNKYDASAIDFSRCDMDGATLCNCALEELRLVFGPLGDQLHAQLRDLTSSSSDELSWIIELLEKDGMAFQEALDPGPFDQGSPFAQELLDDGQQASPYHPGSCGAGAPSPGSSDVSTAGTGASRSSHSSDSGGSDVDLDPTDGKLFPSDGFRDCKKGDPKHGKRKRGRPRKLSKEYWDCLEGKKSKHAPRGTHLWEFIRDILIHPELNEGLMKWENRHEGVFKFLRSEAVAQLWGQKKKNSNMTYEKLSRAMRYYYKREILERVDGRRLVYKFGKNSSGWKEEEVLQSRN
Summed up:
as §1

Assay [12] has as its target T7, ERF (Homo sapiens, UniProt P50548 1-548).
T7 sequence: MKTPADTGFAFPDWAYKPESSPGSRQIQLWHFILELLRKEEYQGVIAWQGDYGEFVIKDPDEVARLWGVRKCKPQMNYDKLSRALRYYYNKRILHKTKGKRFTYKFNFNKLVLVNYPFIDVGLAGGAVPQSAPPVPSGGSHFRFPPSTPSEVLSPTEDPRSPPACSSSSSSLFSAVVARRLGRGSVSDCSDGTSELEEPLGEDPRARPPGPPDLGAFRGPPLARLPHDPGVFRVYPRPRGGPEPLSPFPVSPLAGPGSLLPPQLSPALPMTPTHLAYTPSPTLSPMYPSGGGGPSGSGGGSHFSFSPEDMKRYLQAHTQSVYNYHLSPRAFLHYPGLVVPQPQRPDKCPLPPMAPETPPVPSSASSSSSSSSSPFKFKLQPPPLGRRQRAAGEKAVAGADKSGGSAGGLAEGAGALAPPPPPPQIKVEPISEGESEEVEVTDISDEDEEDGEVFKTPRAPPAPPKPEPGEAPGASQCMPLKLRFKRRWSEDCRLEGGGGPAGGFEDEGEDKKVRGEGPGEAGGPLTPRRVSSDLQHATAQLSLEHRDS
Summed up:
as §1

For assay [13], the target named is T8, ETV3L (Homo sapiens, UniProt Q6ZN32 1-361).
T8 sequence: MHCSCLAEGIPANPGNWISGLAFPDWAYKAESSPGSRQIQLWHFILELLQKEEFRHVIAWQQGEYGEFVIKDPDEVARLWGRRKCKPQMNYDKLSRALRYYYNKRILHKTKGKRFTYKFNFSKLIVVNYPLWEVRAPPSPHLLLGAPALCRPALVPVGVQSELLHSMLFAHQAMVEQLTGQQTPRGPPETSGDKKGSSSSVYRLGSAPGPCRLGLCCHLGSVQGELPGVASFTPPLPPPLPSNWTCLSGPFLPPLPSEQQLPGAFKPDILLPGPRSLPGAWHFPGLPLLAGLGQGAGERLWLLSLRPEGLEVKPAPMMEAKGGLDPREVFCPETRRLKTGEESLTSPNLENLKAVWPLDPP
Summed up:
as §1

The target in assay [14] is T9, ETS2 (Homo sapiens, UniProt P15036 1-469).
T9 sequence: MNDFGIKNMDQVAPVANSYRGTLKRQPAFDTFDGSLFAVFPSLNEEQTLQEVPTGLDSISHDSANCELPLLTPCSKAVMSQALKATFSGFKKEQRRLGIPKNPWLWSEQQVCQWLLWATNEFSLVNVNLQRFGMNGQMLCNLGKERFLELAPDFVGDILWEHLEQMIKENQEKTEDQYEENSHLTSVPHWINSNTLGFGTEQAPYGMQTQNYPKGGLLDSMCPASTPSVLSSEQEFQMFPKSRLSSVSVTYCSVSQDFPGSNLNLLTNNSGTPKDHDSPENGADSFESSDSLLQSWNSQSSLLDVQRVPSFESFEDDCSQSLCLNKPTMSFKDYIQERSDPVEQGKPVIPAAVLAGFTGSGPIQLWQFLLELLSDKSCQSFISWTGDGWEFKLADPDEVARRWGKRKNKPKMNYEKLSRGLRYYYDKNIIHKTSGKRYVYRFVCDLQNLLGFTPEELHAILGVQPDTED
A digest of the protocol:
as §1

In assay [15] the target is T10, ETV7 (Homo sapiens, UniProt Q9Y603 1-341).
T10 sequence: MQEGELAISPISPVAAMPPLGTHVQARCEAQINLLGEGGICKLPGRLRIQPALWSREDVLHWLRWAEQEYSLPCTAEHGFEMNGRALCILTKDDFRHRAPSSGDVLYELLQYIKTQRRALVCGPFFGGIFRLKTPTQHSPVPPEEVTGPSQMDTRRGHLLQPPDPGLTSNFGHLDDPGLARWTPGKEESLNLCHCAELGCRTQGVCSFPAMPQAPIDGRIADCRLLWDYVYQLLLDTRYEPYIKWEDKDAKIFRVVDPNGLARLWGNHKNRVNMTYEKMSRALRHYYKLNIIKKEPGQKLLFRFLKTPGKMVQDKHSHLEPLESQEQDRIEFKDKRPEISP
Summed up: as §1

Assay [16] addresses T11, ETV3 (Homo sapiens, UniProt P41162-2 1-143).
T11 sequence: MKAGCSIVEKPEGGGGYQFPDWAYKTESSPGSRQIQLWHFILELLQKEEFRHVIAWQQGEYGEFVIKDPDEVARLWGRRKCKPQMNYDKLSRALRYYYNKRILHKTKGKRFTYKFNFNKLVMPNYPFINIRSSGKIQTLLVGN
A digest of the protocol: as §1

For assay [17], the target named is ETV6 (Homo sapiens, UniProt P41212 1-452). A digest of the protocol:
as §1

ELF4, sequence (Q99607 whole entry): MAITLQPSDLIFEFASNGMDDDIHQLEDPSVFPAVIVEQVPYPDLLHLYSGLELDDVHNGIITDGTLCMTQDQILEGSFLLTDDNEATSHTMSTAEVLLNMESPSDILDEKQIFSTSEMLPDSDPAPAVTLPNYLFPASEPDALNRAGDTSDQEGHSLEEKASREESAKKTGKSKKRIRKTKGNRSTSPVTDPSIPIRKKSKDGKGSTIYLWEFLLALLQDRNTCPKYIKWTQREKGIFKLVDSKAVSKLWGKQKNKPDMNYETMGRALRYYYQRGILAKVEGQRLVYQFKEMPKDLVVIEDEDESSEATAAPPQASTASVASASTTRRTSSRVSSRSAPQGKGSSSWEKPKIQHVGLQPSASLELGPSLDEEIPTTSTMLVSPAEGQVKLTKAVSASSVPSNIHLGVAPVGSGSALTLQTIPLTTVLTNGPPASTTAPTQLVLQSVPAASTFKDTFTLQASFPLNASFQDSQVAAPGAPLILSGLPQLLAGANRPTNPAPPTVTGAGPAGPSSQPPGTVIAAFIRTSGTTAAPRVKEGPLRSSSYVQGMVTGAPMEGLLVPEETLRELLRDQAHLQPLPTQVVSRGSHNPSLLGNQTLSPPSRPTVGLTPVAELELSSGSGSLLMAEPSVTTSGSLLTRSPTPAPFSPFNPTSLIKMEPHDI
ELF1, sequence (P32519 whole entry): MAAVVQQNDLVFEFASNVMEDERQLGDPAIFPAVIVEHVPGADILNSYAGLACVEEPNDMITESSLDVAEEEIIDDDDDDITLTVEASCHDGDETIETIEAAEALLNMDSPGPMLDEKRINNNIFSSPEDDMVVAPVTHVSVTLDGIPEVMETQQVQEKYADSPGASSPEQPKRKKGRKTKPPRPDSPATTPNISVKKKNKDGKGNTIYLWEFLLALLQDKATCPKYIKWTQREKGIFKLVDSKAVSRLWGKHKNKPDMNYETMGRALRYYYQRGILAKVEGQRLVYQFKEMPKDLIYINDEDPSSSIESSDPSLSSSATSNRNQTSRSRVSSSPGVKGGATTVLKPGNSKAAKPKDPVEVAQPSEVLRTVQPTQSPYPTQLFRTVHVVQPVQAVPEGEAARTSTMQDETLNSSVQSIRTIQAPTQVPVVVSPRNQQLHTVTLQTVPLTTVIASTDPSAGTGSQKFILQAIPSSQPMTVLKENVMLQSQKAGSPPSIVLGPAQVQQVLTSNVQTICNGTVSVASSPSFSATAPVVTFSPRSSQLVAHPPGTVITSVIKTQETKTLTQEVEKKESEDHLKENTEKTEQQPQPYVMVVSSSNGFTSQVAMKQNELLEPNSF
SPIB, sequence (Q01892 whole entry): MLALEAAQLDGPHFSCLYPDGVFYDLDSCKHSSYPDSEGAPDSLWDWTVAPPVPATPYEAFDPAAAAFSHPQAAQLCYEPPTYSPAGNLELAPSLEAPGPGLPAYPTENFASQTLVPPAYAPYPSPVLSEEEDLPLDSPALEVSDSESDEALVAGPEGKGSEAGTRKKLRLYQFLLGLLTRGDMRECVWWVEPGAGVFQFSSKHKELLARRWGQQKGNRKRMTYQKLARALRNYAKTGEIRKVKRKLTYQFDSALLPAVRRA
ETV6, sequence (P41212 whole entry): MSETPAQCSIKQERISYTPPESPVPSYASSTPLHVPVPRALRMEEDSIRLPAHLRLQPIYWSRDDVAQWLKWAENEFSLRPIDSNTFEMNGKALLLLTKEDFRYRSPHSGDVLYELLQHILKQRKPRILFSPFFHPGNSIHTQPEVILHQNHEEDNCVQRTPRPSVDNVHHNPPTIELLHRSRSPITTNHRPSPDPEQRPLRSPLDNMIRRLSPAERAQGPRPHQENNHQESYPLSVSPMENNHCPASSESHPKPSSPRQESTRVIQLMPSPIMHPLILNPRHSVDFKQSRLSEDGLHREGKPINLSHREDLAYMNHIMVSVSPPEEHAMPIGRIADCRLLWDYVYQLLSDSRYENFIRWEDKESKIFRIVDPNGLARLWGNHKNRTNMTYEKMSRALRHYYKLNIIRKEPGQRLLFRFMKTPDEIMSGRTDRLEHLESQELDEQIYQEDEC
ETV5, sequence (P41161 whole entry): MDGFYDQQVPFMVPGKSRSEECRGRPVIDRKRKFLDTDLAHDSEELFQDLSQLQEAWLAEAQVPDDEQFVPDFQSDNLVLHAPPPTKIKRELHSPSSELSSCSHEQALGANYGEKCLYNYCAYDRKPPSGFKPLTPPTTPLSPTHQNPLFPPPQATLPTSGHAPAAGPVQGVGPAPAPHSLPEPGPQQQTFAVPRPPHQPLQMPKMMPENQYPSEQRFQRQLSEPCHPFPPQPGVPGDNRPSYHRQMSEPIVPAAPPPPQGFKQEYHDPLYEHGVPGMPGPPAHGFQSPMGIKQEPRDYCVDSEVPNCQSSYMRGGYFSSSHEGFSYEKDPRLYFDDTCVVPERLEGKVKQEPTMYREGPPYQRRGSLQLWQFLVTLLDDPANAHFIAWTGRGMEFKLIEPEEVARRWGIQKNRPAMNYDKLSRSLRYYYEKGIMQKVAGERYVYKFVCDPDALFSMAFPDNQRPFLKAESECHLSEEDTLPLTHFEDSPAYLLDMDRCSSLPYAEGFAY

ACTGGT: the binding signal in [1] is 1.06 fold enrichment (6-mer frequency, TF over GST control); in assay [2], 1.08 fold enrichment (6-mer frequency, TF over GST control); in assay [3], 1.07 fold enrichment (6-mer frequency, TF over GST control); in assay [4], 1.13 fold enrichment (6-mer frequency, TF over GST control); in assay [5], 1.1 fold enrichment (6-mer frequency, TF over GST control); in assay [6], 1.08 fold enrichment (6-mer frequency, TF over GST control). For the same sequence, the binding signal in [7] is 1.02 fold enrichment (6-mer frequency, TF over GST control); in assay [8], 1.07 fold enrichment (6-mer frequency, TF over GST control); in assay [9], 1.06 fold enrichment (6-mer frequency, TF over GST control); in assay [10] it was 1.08 fold enrichment (6-mer frequency, TF over GST control); in assay [11], 1.06 fold enrichment (6-mer frequency, TF over GST control); in assay [12], 1.03 fold enrichment (6-mer frequency, TF over GST control). In addition, the binding signal in [13] is 1.07 fold enrichment (6-mer frequency, TF over GST control); in [14] it was 1.03 fold enrichment (6-mer frequency, TF over GST control); in assay [15], 1.05 fold enrichment (6-mer frequency, TF over GST control); in assay [16] it was 1.06 fold enrichment (6-mer frequency, TF over GST control); in [17], 1.08 fold enrichment (6-mer frequency, TF over GST control).
